# Bioassay records: PubChem BioAssay, National Center for Advancing Translational Sciences (NCATS)
# The list is not random: actives were taken first. Their share in the collection is about 2.3%.
# Coupling enz: coupling enzyme interference in Giardia aldolase counter-screen; AID 2472; coupling enzyme system counterscreen, AmpLite Red fluorescence; 0.67% of 290,000 active; activity change, negative = inhibition, % at 58.2 µM, hits read low; in the data active = activity change below about -30%
#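 Fluorescence at 525 nm excitation and 598 nm emission measured inhibition of the coupled detection system without aldolase. Compounds (at 57.5 uM final) were preincubated 10 min at room temperature with coupling enzyme reagent before a 20 min substrate/AmpLite Red step.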
# USP1-UAF1 inh: inhibitors of human USP1/UAF1 deubiquitinase | O94782 | recombinant USP1/UAF1, Ub-Rhodamine cleavage fluorescence | 0.23% of 390,000 active | Potency, µM (doses to about 57.1 µM), for the others: at the highest dose activity change, negative = inhibition, hits mostly inhibitors; note: potency is the fitted concentration of half-maximal effect; nearly all actives have a fitted effect of over 60% in size
#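 Step one: compound is pinned into 1nM USP1/UAF1 in HEPES pH 7.8 buffer with TCEP. Step two: 15 min room-temperature incubation. Step three: Ub-Rho (150nM final) starts cleavage, tracked by fluorescence over six one-minute reads.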
# Tau FP inhib: blocks human tau fibril formation measured by polarization. P10636. K18 P301L tau heparin fibrillization, Alexa594 FP, 6 h. Potency, µM (doses to about 57.7 µM), without a hit: at the highest dose activity, negative = inhibition, actives largely listed as inhibitors. 0.39% of 280,000 active. AID 1468; note: potency is the fitted concentration of half-maximal effect; nearly all actives have a fitted effect of over 55% in size
# Target sequence (P10636 561-689 P618L limits assumed): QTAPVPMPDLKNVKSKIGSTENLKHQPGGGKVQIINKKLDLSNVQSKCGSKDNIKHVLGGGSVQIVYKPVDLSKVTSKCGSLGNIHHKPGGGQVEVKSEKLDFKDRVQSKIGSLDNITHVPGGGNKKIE
#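 Quantitative HTS format: compounds meet 15 uM recombinant K18 P301L tau and Alexa 594-tau tracer in 100 mM sodium acetate pH 7; 20 uM heparin triggers fibrillization at 37 C over 6 hr; FP gives the signal.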
# Tau fluor cs: counter-screen for tau fibril formation inhibitors. tau K18 P301L Alexa594 fluorescence, heparin fibrillization. 0.93% of 280,000 active. AID 1463. Potency, µM (highest dose often 57.7 µM), for inactives: at the highest dose activity change, negative = decrease; note: potency is the fitted concentration of half-maximal effect; nearly all actives have a fitted effect of over 55% in size
#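 Human tau K18 P301L (15 uM unlabeled, 0.24 uM Alexa 594-labeled) in 100 mM sodium acetate pH 7 with 20 uM heparin, 6 hr at 37 C. ThT 30 uM added, 1 hr ambient; Alexa 594 FP and total fluorescence read at 555/632 nm.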
# Tau ThT inhib: tau fibrillization inhibition (ThT binding); P10636; recombinant tau K18 P301L (four-repeat tau fragment), heparin-induced fibrillization, ThT fluorescence; Potency, µM (series often up to 57.4 µM), without a hit: at the highest dose activity, negative = inhibition, usual class: inhibitors; 2.1% of 270,000 active; note: potency is the fitted concentration of half-maximal effect; nearly all actives have a fitted effect of over 55% in size
#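 In this qHTS, human K18 P301L tau is incubated with compound and heparin for 6 hr at 37 C, and Thioflavin T fluorescence then reports fibril load.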
# Active calls of the source: *; ? = inconclusive; nt = not tested or not shown; [ ] = dose if it differs, or a comment. Unless noted, calls come from the whole dose curve; as a rule, active = well fitted curve in the direction sought with a large enough effect; inconclusive = small, poorly fitted or top-dose-only effect, or another doubt; inactive = no such curve, though single readings can be large; an effect the other way counts as inactive or inconclusive. % is set by controls: 0 for no effect and ±100 for the full control effect.
SMILES,Coupling enz,USP1-UAF1 inh,Tau FP inhib,Tau fluor cs,Tau ThT inhib
COc1ccc(CNC(=O)CCc2c(C)nn(-c3ccc(N4CCOCC4)nn3)c2C)cc1,nt,-7%,5%,-3%,-13%
CCOC(=O)Cc1csc(-n2sc3ccccc3c2=O)n1,3,?,28µM*,?,28µM*
NS(=O)(=O)c1ccc(Nc2nc3ccccc3nc2NS(=O)(=O)c2cccc([N+](=O)[O-])c2)cc1,3,-26%,8%,?,11µM*
Cc1nnc(N/N=C/c2ccc([N+](=O)[O-])cc2)n1N,-45*,-15%,-29%,-11%,?
CCOC(=O)c1[nH]c(C)c(CCC(=O)Nc2ccc(N(CC)CC)cc2C)c1C,nt,-9%,9%,-19%,?
O=S(=O)(Nc1cc2nc3ccccc3nc2n1Cc1ccccc1)c1ccc(Cl)cc1,-55*,25µM*,?,14µM*[quencher],?
COc1ccc(CNc2cc(-c3ccoc3)ncn2)c(OC)c1,-2,nt,nt,nt,nt
CN(C)c1ccc(/C=N/NC(=O)c2ccc(NC(=O)c3ccccc3)cc2)cc1,0,6%,3%,?,1.6µM*
CCOc1ccc2c(c1)c(=O)c(C(=O)c1ccc(CC)cc1)cn2CC(=O)Nc1cccc(Cl)c1,nt,-5%,-7%,-16%,-7%
O=C(N/N=C/c1c[nH]c2ccc(Br)cc12)c1ccn(Cc2ccc(Cl)cc2)n1,-1,-4%,10%,11µM*[quencher],?
Nc1ccccc1Sc1nc2ccccc2[nH]1,-1,-10%,?,28µM*[quencher],28µM*
COc1ccccc1C(=O)NC(=S)N1CCCc2ccccc21,-39*,-19%,-2%,-3%,4%
Cc1cc(N2CCN(C)CC2)nc2ccc(NC(=O)Nc3ccccc3Cl)cc12,nt,-17%,?,14µM*[quencher],14µM*
O=C(NCc1ccccc1)c1ccc2nc(-c3ccco3)c(-c3ccco3)nc2c1,-19,?,?,?,14µM*
COc1cc(CN2CCCC(C(=O)c3ccc4c5c(cccc35)CC4)C2)cc(OC)c1O (stereo not drawn),-39*,-12%,?,?,28µM*
Nc1nn2c(-c3ccccc3)cc(=O)[nH]c2c1N=Nc1ccc(Br)cc1,0,-19%,9%,-23%,2.2µM*
O=C1Nc2ccc(Br)cc2C1=C1CCCCC1,2,-22%,nt,nt,nt
CCc1c(C)sc(NC(=O)c2cc(C(C)C)on2)c1C#N,-3,-7%,-2%,-20%,-17%
COc1ccc(C(=O)CC2(O)C(=O)N(Cc3cccc(C(F)(F)F)c3)c3ccccc32)cc1 (stereo not drawn),nt,-34%,-5%,?,-16%
O=C(Cn1c(=O)n(CCc2ccccc2)c(=O)c2c3c(sc21)CCCC3)Nc1ccc(F)c(F)c1,nt,-19%,?,-9%,21%
Cc1cccc(C)c1-n1ncc(C(=O)N2CCN(c3ccccc3)CC2)c1C1CCN(C(=O)OC(C)(C)C)CC1,nt,-6%,-6%,-17%,?
Cn1nnnc1SCCCNCc1cccc(OCc2ccccc2)c1,nt,-11%,-1%,-11%,-1%
COC(=O)CN1C(=O)C2(C(C#N)=C(N)Oc3n[nH]c(-c4cccs4)c32)c2ccccc21 (stereo not drawn),-25,5%,-9%,-6%,-8%
O=C(CCCCCn1c(=O)c2sccc2n(CC(=O)Nc2cccc(Cl)c2)c1=O)NCc1ccc2c(c1)OCO2,nt,?,?,?,12%
CNC(=O)C1C(=S)NC(N)=C(C#N)C1c1ccccc1 (stereo not drawn),1,-13%,16µM*,-28%,20µM*
SMILES,Coupling enz,USP1-UAF1 inh,Tau FP inhib,Tau fluor cs,Tau ThT inhib
COc1ccc(NC(=O)COCc2cc(-c3ccco3)on2)cc1Cl,nt,?,-6%,-16%,?
CCOc1ccc2nc(N3C(=O)/C(=C/c4ccc(Cl)cc4)NC3=S)sc2c1,2,-7%,-8%,?,4.5µM*
CNC(=S)N/N=C/c1cn(CCOc2cccc(OC)c2)c2ccccc12,-1,-22%,15%,?,?
CCc1ccc(CN(C(=O)c2ccc(OC)cc2)C2CCS(=O)(=O)C2)cc1 (stereo not drawn),nt,3%,4%,2%,3%
O=C(Cc1ccccc1)N/N=C/c1cc(Br)cc(Br)c1O,2,-13%,nt,nt,nt
COc1ccccc1Nc1c2c(nc3ccc(NC(=O)/C=C/c4cccc(OC)c4OC)cc13)CCCC2,nt,-2%,-4%,?,14µM*
Cc1ccc2nc(-c3ccc(NS(=O)(=O)c4ccccc4)cc3)sc2c1,-1,-19%,-3%,-15%,-5%
Cc1ccccc1Nc1c(-c2ccco2)nc2c(C)cccn12,nt,-5%,1%,-29%,-14%
CN(C)c1ccc(N=Nc2cccc3ccoc23)cc1,-1,-24%,11%,16µM*[quencher],1.4µM*
CC(=O)[C@]1(O)Cc2c(O)c3c(c(O)c2[C@@H](O[C@H]2C[C@H](N)[C@H](O)[C@H](C)O2)C1)C(=O)c1ccccc1C3=O,nt,28µM*,?,?,3.5µM*
COc1ccc(Nc2cc(C)c3cc(NC(=O)c4cc(OC)cc(OC)c4)ccc3n2)cc1,nt,-25%,?,13µM*[quencher],11µM*
O=C(N/N=C/c1ccc(Br)cc1)c1ccc(NC(=O)c2ccccc2)cc1,nt,-22%,nt,nt,nt
Cc1cccc(/C=C2\CS/C(=C\c3cccc(C)c3)C2=O)c1,1,-23%,-3%,-19%,3.5µM*
COc1cc(/C=C2\CC/C(=C\c3ccc(OCCO)c(OC)c3)C2=O)ccc1OCCO,-1,?,?,-27%,14µM*
Cc1c(N)c(C(C)(C)C)cc(C(C)(C)C)c1[N+](=O)[O-],-3,-26%,-12%,-16%,-1%
COc1cc(CNc2ccc(N3CCCC3)cc2)ccc1OCc1ccccc1,-20,?,?,?,5µM*
CCOC(=O)N1CCc2c(sc3c2c(=O)n(Cc2ccccc2)c(=O)n3CC(=O)Nc2c(C)cccc2C)C1,nt,3%,-10%,-10%,-8%
CCc1ccc2c(Cl)c(C(=O)N/N=C/c3c[nH]c4ccccc34)sc2c1,-2,-4%,?,11µM*[quencher],10µM*
Clc1cccc(-n2ncc3c(NCCCn4ccnc4)ncnc32)c1,nt,-8%,?,-18%,-1%
O=C(CSc1nc2ccccc2s1)Nc1ccc(Cl)c(C(=O)O)c1,11,?,-3%,-12%,-10%
CCOC(=O)C1=C(CSc2nc3c(cc2C#N)CN(C)CC3)OC(N)=C(C#N)C1c1ccc(Cl)cc1 (stereo not drawn),0,-7%,-16%,?,20µM*
